Values joined by “and” are separate entries in the source; they are usually repeats but may differ in a detail not shown here. Equal values may be shown once. Active and inactive are the calls of the source. How the source made its calls: active means hit-call score of the fitted dose curve at least 0.9, where 1 is the maximum; inactive means score below 0.9.
What follows are compounds tested on catalase (CAT), CAT (gene 847) (assay: LTEA_HepaRG_CAT: Life Technologies and Expression Analysis (LTEA) Assay for catalase (CAT) using HepaRG (AID 2283452;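 on AC50: TaqMan qRT-PCR signal normalized to ACTB GAPDH and POLR2A housekeeping genes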)). Conditions: mRNA level, 48 h; actives raise or lower the signal.
Description: LTEA_HepaRG is a cell based, multiplexed-readout assay that uses HepaRG, a human liver cell line, with measurements taken at 48 hours after chemical dosing on a 96-well plate.LTEA_HepaRG_CAT is one of 102 assay component(s) measured in the LTEA HepaRG cell culture assay. It is a marker of Oxidative Stress.Data from the assay component LTEA_HepaRG_CAT was analyzed into 1 endpoint. This assay endpoint, LTEA_HepaRG_CAT, was analyzed with bidirectional fitting relative to DMSO as the negative control and baseline of activity. Using a type of inducible reporter, measures of mRNA induction for gain or loss-of-signal activity can be used to understand regulation of transcription factor activity. To generalize the intended target to other relatable targets, this assay endpoint is annotated to the catalase intended target family, where the subfamily is oxidative stress.
A total of 1060 chemcials from the ToxCast library were tested in eight-point concentration-response experiments. Cell culture and cytotoxicity assays were conducted at Thermo Fisher Scientific's Custom Services facility (Madison, WI). A single lot of human HepaRG cells (Thermo Fisher Scientific, Frederick, MD) was used for the cell culture experiments. 96-well format collagen type I coated plates of human HepaRG cells were prepared using established methods. Briefly, cryopreserved HepaRG cells were thawed, plated at a density of approximately 100,000 cells/well in HepaRG Thaw, Plate, and General Purpose media (HPRG770, Thermo Fisher Scientific), and incubated for 48 hours. 0.5% DMSO was selected as vehicle control to balance the requisite need of DMSO in HepaRG cultures to maintain differentiation (for example, baseline metabolism, proportions of hepatocytes vs. cholangiocytes), while enabling further hepatic receptor pathway activation (for example, PXR and CAR) in response to chemical exposure. 48 hours after plating, the culture medium was replaced with HepaRG Serum-Free Incudtion Media. Cells were exposed to each test chemical in duplicate and maintained in CO2 incubators for another 48 hours. Chemical plates were thawed to room temperature and 200x concentrations of treatment groups were prepared. 8-point conentration-reponse curves were made with the highest exposure at 100 uM, followed by half-log dilutions, all in 0.5% DMSO. Each test plate contained variouse controls, induction positive controls (1mM phenobarbital), cytotoxicity positive controls ([…] aflatoxin B1), vehicle controls (0.5% DMSO), and total lysis controls (0.5% DMSO). Cell morphology images were taken using an Essen IncuCyte FLR automated microscope, with six 96-well plates imaged in about 24 minutes. Images were captured and exported and JPEG files. Spent culture media was transfered to black-well plates for the LDH assay, and remaining media was sorted at -80 C for later use. Cells were treated with RLT buffer and frozen until shipped for gene expression analysis. Total RNA was isolated from the cell suspension in 75 uL of Buffer RLT (Qiagen, Germantown, MD 20874) by Quintiles/Expression Analysis (Durham, NC) using a custom isolation procedure. Total RNA from each plate well was transferred to a preamplification plate. Fluidigm's 96.96 Dynamic ArrayTM (Fluidigm, Amsterdam, the Netherlands) technology was used for gene expression analyses by quantitative reverse transcription polymerase chain reaction (qRT-PCR, performed by Quintiles/Expression Analysis, Durham, NC)89. Standard TaqManTM Assays (Applied Biosystems/ThermoFisher Scientific, Foster City, CA) were used to assess the expression of 93 genes selected based on their selectivity and sensitivity to important hepatic receptors known to be modulated by environmental chemicals; importance in human hepatocyte functionality; and hepatotoxicity. […]

SMILES	outcome	AC50
O=C(c1ccc(O)cc1O)c1ccc(O)cc1O	inactive	–
CCOC(=O)c1ccc(O)cc1	inactive	–
CC(=O)S[C@@H]1CC2=CC(=O)CC[C@]2(C)[C@H]2CC[C@@]3(C)[C@@H](CC[C@@]34CCC(=O)O4)[C@H]12	–	60.7 µM (active)
CCN(CC)C(=O)c1cccc(C)c1	inactive	–
C[C@]12C[C@H](O)[C@H]3[C@@H](CCC4=CC(=O)CC[C@@]43C)[C@@H]1CC[C@@H]2C(=O)CO	inactive	–
Oc1ccc(C(c2ccc(O)cc2)C(Cl)(Cl)Cl)cc1	–	88.8 µM (active)
CCCOC(=O)NCCCN(C)C	inactive	–
CSC(=O)c1cccc2nnsc12	inactive	–
N#CSCSc1nc2ccccc2s1	inactive	–
CCCCC(CC)COC(=O)c1ccccc1C(=O)O (stereo not given)	inactive	–
Cc1nn(C)c(Oc2ccccc2)c1C=NOCc1ccc(C(=O)OC(C)(C)C)cc1	–	2.16 µM (active)
CCCCOC(=O)[C@@H](C)Oc1ccc(Oc2ccc(C(F)(F)F)cn2)cc1	inactive	–
CC1(C)C(C=C(Cl)Cl)C1C(=O)OCc1cccc(Oc2ccccc2)c1 (stereo not given)	inactive	–
CCOC(=O)NCCOc1ccc(Oc2ccccc2)cc1	–	89.3 µM (active)
CCNc1nc(N)nc(Cl)n1	inactive	–
C#CCOC(=O)[C@@H](C)Oc1ccc(Oc2ncc(Cl)cc2F)cc1	inactive	–
O=C(O)C1(C(=O)Nc2ccc(Cl)cc2Cl)CC1	–	77.4 µM (active)
COC(=O)c1ccccc1C(=O)O	inactive	–
c1ccc(Nc2ccccc2)cc1	inactive	–
CC(C)(C)[C@@H](O)[C@@H](Cc1ccc(Cl)cc1)n1cncn1	inactive	–

SMILES	outcome	AC50
CCOC(=O)COc1cc(-n2ncc(C(F)(F)F)c(C)c2=O)c(F)cc1Cl	inactive	–
O=C(c1ccccc1)C1CCCCC1	inactive	–
CCOC(=O)C(C)Oc1ccc(Oc2nc3ccc(Cl)cc3o2)cc1 (stereo not given)	inactive	–
CCCCC(CC)CN1C(=O)C2C3C=CC(C3)C2C1=O (stereo not given)	–	77.2 µM (active)
CCN(Cc1c(F)cccc1Cl)c1c([N+](=O)[O-])cc(C(F)(F)F)cc1[N+](=O)[O-]	inactive	–
C#C[C@]1(O)CC[C@H]2[C@@H]3CCC4=CC(=O)CC[C@@H]4[C@H]3CC[C@@]21CC	inactive	–
C[C@]12CC[C@@H]3c4ccc(O)cc4C[C@@H](CCCCCCCCCS(=O)CCCC(F)(F)C(F)(F)F)[C@H]3[C@@H]1CC[C@@H]2O (stereo not given in full)	–	15.6 µM (active)
CCCN(CCC)c1c([N+](=O)[O-])cc(C(F)(F)F)c(N)c1[N+](=O)[O-]	inactive	–
CCCN(CCC)C(=O)SCC	inactive	–
O=C(Nc1ccc([N+](=O)[O-])cc1Cl)c1cc(Cl)ccc1O	–	2.85 µM (active)
CN(C)C(=O)Nc1ccc(Cl)c(Cl)c1	inactive	–
COC(=O)c1ccc(I)cc1S(=O)(=O)NC(=O)Nc1nc(C)nc(OC)n1	inactive	–
c1ccc2[nH]c(-c3cscn3)nc2c1	inactive	–
C=CCOC(Cn1ccnc1)c1ccc(Cl)cc1Cl (stereo not given)	–	33.5 µM (active)
CC(=O)[C@H]1CC[C@H]2[C@@H]3CCC4=CC(=O)CC[C@]4(C)[C@H]3CC[C@]12C	–	50 µM (active)
S=C([S-])NCCNC(=S)[S-].[Mn+2]	–	2.97 µM (active)
S=C(S)NCCNC(=S)S.[Mn+2].[S-]C([S-])=NCCN=C([S-])[S-].[Zn+2]	–	881 nM (active) and 1.09 µM (active) and 1.05 µM (active)
COC(=O)CSc1cc(N=c2sc(=O)n3n2CCCC3)c(F)cc1Cl	inactive	–
CCCCOCCOCCOCc1cc2c(cc1CCC)OCO2	inactive	–
CCSC(=O)N(CC(C)C)CC(C)C	inactive	–
